# Source: PubChem BioAssay AID1063 (University of Pittsburgh Molecular Library Screening Center, 2008)
# The whole screen tested about 200,000 compounds, of which about 18,000 (9%) were called active. The sample holds actives, similar compounds and a random draw of the others, so the mix is not that of the screen. Values without a mark were called inactive. No stated cut-off is given here; in the data, active means inhibition above about 50%; inactive means the rest.
# Test: antileishmanial activity against promastigotes – primary screen (AID 1063);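 further: promastigotes grown with compound for 44 hours at 28 °C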
# Details: Leishmania major promastigotes, resazurin fluorescence viability; at 10 µM; hits give high values
row,Structure (SMILES),inhibition
1,CNS(=O)(=O)c1ccc(N2CCCC2=O)c([N+](=O)[O-])c1,-4.3%
2,COC(=O)C1=C(C)N(C)C(C)=C(C(=O)OC)C1c1cccc(Br)c1,52.8% (active)
3,O=C1c2ccccc2S(=O)(=O)N1CC(O)Cn1c2ccccc2c2ccccc21 (centres undefined),-4.57%
4,CN(C)C(=O)CSc1n[nH]c(-c2ccco2)n1,-3.34%
5,N/C(=N/O)c1cccn1Cc1ccccc1[N+](=O)[O-],-1.66%
6,Cc1ccc(C)c(Cn2cnc3c(oc4ccccc43)c2=O)c1,-7.39%
7,O=C(NCc1cccnc1)c1nc(-c2cccs2)no1,4.89%
8,O=C(/C=C/c1ccc(OCc2c(F)cccc2Cl)cc1)N1CCOCC1,35.5%
9,COc1ccc(C2CC(c3cccs3)=NN2c2ccccc2)cc1 (centres undefined),-1.67%
10,COc1ccc(/C=C/C(=O)N2CCCC2)cc1OC,-1.79%
11,COc1ccc(CCNC(=O)CN(c2ccccc2)S(C)(=O)=O)cc1OC,-7.09%
12,Cc1ncc([N+](=O)[O-])n1CCOC(=O)c1ccc(Br)cc1,13.8%
13,CCOC(=O)C1=C(C)NC(C)=C(C(=O)OCC)C1c1ccccn1,8.25%
14,O=c1[nH]n(-c2ccc([N+](=O)[O-])cc2)c(=O)c2ccccc12,-3.65%
15,Cc1ccc(NC(=O)Cn2nc(C)c3ccccc3c2=O)c(C)c1,34.8%
16,CCc1ccccc1N(CC(=O)NCCSCc1ccco1)S(C)(=O)=O,-4.33%
17,COc1ccc(C(=O)Oc2cc(/C=N/NS(=O)(=O)c3ccc(C)cc3)ccc2OC)cc1,0.27%
18,O=C(O)CSCC(=O)Nc1ccc(C(F)(F)F)cc1,-3.47%
19,COc1ccccc1-c1nnc(NC(=O)c2cccc(N3C(=O)CCC3=O)c2)o1,-4.87%
20,COc1cccc(-c2nnc(NC(=O)c3ccc(S(=O)(=O)N(CC(C)C)CC(C)C)cc3)o2)c1,100% (active)
21,O=C(Nc1ccc(C(=O)O)cc1)/C(=C/c1ccc([N+](=O)[O-])cc1)NC(=O)c1ccccc1,-2.56%
22,Cc1cc(/C=C2/C(=N)N3C(=NC2=O)SN=C3S(C)(=O)=O)c(C)n1-c1ccccc1,3.11%
23,CCOc1c(OC)cc(C2C(C#N)=C(N)Oc3n[nH]c(-c4ccncc4)c32)cc1OC (centres undefined),6.78%
24,O=C(COC(=O)CNS(=O)(=O)c1ccccc1)NC12CC3CC(CC(C3)C1)C2,1.38%

row,Structure (SMILES),inhibition
1,CSCC(=O)N1CCCC(C(=O)c2cc(F)ccc2F)C1 (centres undefined),-4.01%
2,CCNC(=O)c1ccc(OCC(=O)Nc2ccc(F)cc2)c(OC)c1,0.66%
3,Cc1cccc(NS(=O)(=O)c2ccc(C)c(C(N)=O)c2)c1,-3.69%
4,CN(C)c1ccc(/C=N\S(=O)(=O)c2ccccc2)cc1,51.7% (active)
5,Cc1ccc(NC(=O)c2oc3ccccc3c2C)c([N+](=O)[O-])c1,-2.37%
6,Cc1ccc(-c2nnn(CC(=O)N(Cc3ccco3)C(C(=O)NC(C)(C)C)c3ccncc3)n2)o1 (centres undefined),4.2%
7,Cc1ccc(N2C(=O)C(CC(=O)Nc3cccc(F)c3)N(CCc3ccncc3)C2=O)cc1 (centres undefined),1.18%
8,O=Cc1ccc(Oc2cccc(C(F)(F)F)c2)nc1,6.6%
9,CC(=O)n1c(C=Nc2ccccc2)c(O)c2ccccc21,4.07%
10,CSc1ncccc1C(=O)OCc1ccc(Br)cc1,-1.11%
11,O=[N+]([O-])c1ccc(N2CCN(CC(O)COc3ccccc3)CC2)cc1 (centres undefined),32.1%
12,CCn1cc(C(=O)NCCCN2CCCCCC2)c(=O)c2cc(S(=O)(=O)N3CCc4ccccc4C3)ccc21,89.7% (active)
13,CC(=O)c1sc(NC(=O)CCCOc2ccccc2C)nc1C,-7.25%
14,CC(Sc1cccc[n+]1[O-])C(=O)Nc1cccc(S(=O)(=O)N2CCOCC2)c1 (centres undefined),-4.48%
15,CCN(CC)c1ccc(C(=O)c2cnc(/N=C/N(C)C)s2)cc1,0.96%
16,CN(C)c1ccc(C(=S)N2CCN(C(=S)Nc3ccc(Cl)cc3)CC2)cc1,-3.85%
17,CC(NC(=O)COC(=O)c1cc(=O)[nH]c2ccccc12)c1ccccc1 (centres undefined),-4.71%
18,CC1CN(/C=C/C(=O)C(F)(F)F)CC(C)O1 (centres undefined),-1.49%
19,Cn1cc(Cl)c(C(=O)NNC(=S)Nc2cccc(Cl)c2)n1,-7.35%
20,O=c1[nH]c(CN2CCOCC2)nc2cc(Cl)ccc12,-9.96%
21,CC(C)(C)C(=O)NC(NC(=S)Nc1ccc(S(N)(=O)=O)cc1)C(Cl)(Cl)Cl (centres undefined),2.02%
22,CCCCCCCCCOC1OC(CO)C(O)C(O)C1NC(C)=O (centres undefined),16.4%
23,Cc1cc(Br)ccc1NC(=O)C1CCCO1 (centres undefined),-3.76%
24,CSc1ccc(/C=N\NC(=O)CC(=O)NC(C)C)cc1,3.48%

row,Structure (SMILES),inhibition
1,CCC(C)NCC(=O)Nc1ccc([N+](=O)[O-])cc1C(=O)Nc1ccccc1F (centres undefined),11.7%
2,CCOC(=O)C1=C(C)Nc2sc(C(=O)c3ccc(Br)cc3)c(N)c2C1c1ccc(C(=O)OC)cc1 (centres undefined),94.8% (active)
3,CSCCNCc1cn(-c2ccc(F)cc2F)nc1-c1ccccc1C,15.5%
4,CCOC(=O)/C(N=Nc1cc(C(=O)O)cc(C(=O)O)c1)=C(\O)CCl,50% (active)
5,Cc1ccc(S(=O)(=O)c2ccc(Cl)cc2)cc1S(=O)(=O)NC(C(=O)O)C(C)C (centres undefined),50.9% (active)
6,O=c1cc(O)c(-c2cccc(C(F)(F)F)c2)c(Cl)[nH]1,16.3%
7,Fc1ccc2[nH]c3c(N4CCN(Cc5ccc6c(c5)OCO6)CC4)ncnc3c2c1,77.8% (active)
8,O=C(CN1CCN(S(=O)(=O)/C=C/c2ccccc2)CC1)Nc1ccc(N2CCOCC2)cc1,7.17%
9,Cc1ccc(S(=O)(=O)CC(=O)Nc2c(C)n(C)n(-c3ccccc3)c2=O)cc1,2.54%
10,[O-][n+]1c2c(nn1-c1ccc(Cl)c(Cl)c1)-c1nonc1CC2,13.6%
11,c1ccc(C2c3[nH]c4ccccc4c3CCN2Cc2cccn2-c2cccnc2)nc1 (centres undefined),0.1%
12,COc1ccc(NC(=O)c2ccccc2[N+](=O)[O-])cc1OC,59.4% (active)
13,Cc1ccc(-c2cn3cc(C)ccc3n2)cc1,87.7% (active)
14,CCC1SC(CC)C(=O)N(CC(=O)NC2CCCCC2)C1=O (centres undefined),-5.41%
15,COc1ccc(CC(NC(C)=O)C(=O)NC2CCN(C(=O)C3CC3)CC2)cc1OC (centres undefined),-1.59%
16,CN(C)S(=O)(=O)c1cccc(NC(=O)COC(=O)C2(c3ccccc3F)CCCC2)c1,28.6%
17,COc1ccc(NC(=O)c2ccccc2CC[N+](=O)[O-])cc1,13.1%
18,CCOC(=O)c1c(N)nn(C(=O)c2ccccc2)c1-c1ccccc1,1.03%
19,CC(=O)c1cc(C#N)c(N2CCCCC2)nc1C,-3.09%
20,CCN(CC)S(=O)(=O)c1ccc(N(C)Cc2cccc(OC)c2OC)nc1,8.96%
21,CCCCc1nnc(NC(=O)CSc2nc(N)cc(=O)[nH]2)s1,1.7%
22,Cc1nc2ccc(NC(=S)N3CCC(C)CC3)cc2nc1C,-1.44%
23,Cn1cc(CN2CCCC(CO)C2)c(-c2ccc(Oc3ccccc3)cc2)n1 (centres undefined),88.6% (active)
24,O=C(NCCc1ccccc1)C1CCC(Cn2c(=O)c3ccccc3n(Cc3cccnc3)c2=O)CC1 (centres undefined),73.5% (active)

row,Structure (SMILES),inhibition
1,COc1ccc(OC)c(Cc2nnc(CCC(=O)NC3CCCC3)o2)c1,-0.8%
2,CCOC(=O)Cc1csc(NC(=O)CSc2ccc(Br)cc2)n1,77.7% (active)
3,COc1ccc2c(c1)C(c1cccs1)=NNC(c1cccnc1)=N2,23.7%
4,C/C(=N\NC(=O)OC(C)(C)C)c1ccc[nH]1,-3.24%
5,COc1ccccc1-c1n[nH]c2c1[C@H](C)CC[C@H]2C(C)C,62.9% (active)
6,Cc1cc(C(=O)N/N=C/c2cc([N+](=O)[O-])cc(C)c2O)n[nH]1,80.3% (active)
7,CSCc1ccc(C(=O)Nc2cc(C)cc(C)c2)cc1,-3.2%
8,COCCn1c(-c2ccc(OC)c(OC)c2)nc2ccccc21,11.3%
9,CCOC(=O)c1sc(NC(=O)CCN2CCOCC2)c(C(=O)OCC)c1C,7.86%
10,c1ccc2c(NCC3CCCO3)nc(-c3ccncc3)nc2c1 (centres undefined),3.5%
11,CC1(C)OC(=O)C(=CNC(CO)C(=O)O)C(=O)O1 (centres undefined),-4.58%
12,CCNc1ccc(C(=O)OCC(=O)N2c3ccccc3NC(=O)C2(C)C)cc1[N+](=O)[O-],54.4% (active)
13,CCOC(=O)/C(=N\Nc1ccccc1Cl)N(C)C1CCS(=O)(=O)C1 (centres undefined),-1.23%
14,COc1ccccc1CNC(=O)CNC(=O)c1cn(-c2ccccc2OC)c(=O)c2ccccc12,-2.45%
15,Cc1ccc(NC(=O)CCN2CCc3ccccc3C2)cc1,5.9%
16,CN(Cc1ccccn1)Cc1nc(-c2ccc(Cl)cc2)no1,-2.18%
17,CCCCn1c(=S)[nH]c2cc(S(=O)(=O)N3CCCCC3)ccc21,96.4% (active)
18,O=C1NC(c2ccc(-c3ccccc3[N+](=O)[O-])o2)C(C(=O)c2ccc(Cl)cc2)C(O)(C(F)(F)F)N1 (centres undefined),57.7% (active)
19,COCCNC(=S)Nc1cc(S(=O)(=O)N2CCOCC2)ccc1N1CCCCC1,-2.67%
20,CN(C)CCn1c(=S)[nH]c2ccc(Cl)cc2c1=O,1.3%
21,CCCCCCCCc1c(O)nc(-n2[nH]c(C)c(CCO)c2=O)[nH]c1=O,-4.27%
22,O=C(/C=C/c1ccc(F)cc1)NC(=S)NNC(=O)c1cccnc1,53.4% (active)
